# Data published in PubChem BioAssay (NCATS).
# Inconclusive results are not listed. Active and inactive are the calls of the source. Unless noted, calls follow the shape of the dose curve; as a rule, active = well fitted curve in either direction with a large enough effect (not every such curve was filed as active); inconclusive = small, poorly fitted or top-dose-only effect, or another doubt; inactive = flat fitted curve, though single readings scatter.
# Tests used:
# [1] = target: Lysosomal acid glucosylceramidase (Homo sapiens) (UniProt P04062); assay: Glucocerebrosidase-p2 (AID 348; in the data active = potency below about 10 µM; also: potency is read from the fitted curve at half-maximal effect); details: purified GBA, blue fluorogenic substrate, 40 min
# Sequence of Lysosomal acid glucosylceramidase (Homo sapiens) (P04062 whole entry, looked up): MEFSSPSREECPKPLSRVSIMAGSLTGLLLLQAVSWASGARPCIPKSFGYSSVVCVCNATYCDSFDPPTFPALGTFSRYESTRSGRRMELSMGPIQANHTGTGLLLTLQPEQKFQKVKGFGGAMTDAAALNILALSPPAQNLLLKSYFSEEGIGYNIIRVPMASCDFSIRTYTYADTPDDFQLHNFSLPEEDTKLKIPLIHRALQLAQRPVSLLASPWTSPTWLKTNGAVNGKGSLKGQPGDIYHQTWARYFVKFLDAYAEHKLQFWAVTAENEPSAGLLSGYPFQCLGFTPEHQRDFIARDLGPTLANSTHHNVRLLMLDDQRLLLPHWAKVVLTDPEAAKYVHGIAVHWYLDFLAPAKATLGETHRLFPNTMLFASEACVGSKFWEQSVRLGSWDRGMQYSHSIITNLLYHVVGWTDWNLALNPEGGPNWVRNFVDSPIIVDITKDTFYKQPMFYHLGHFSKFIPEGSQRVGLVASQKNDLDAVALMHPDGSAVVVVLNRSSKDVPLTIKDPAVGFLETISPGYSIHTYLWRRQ
# In short: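 Compounds titrated from 0.6 nM upwards against 0.2 nM enzyme in pH 5.9 citric acid/KH2PO4, taurocholate, tween-20; blue fluorogenic substrate 80 uM, 40 min room temperature, stopped and read Ex 365/Em 440 for AC50.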
# [2] = AP1 Signaling Pathway (AID 357); details: ME-180 AP-1-bla reporter, EGF-induced, beta-lactamase ratio, 5 h; at 7.69 µM (top of the series) unless noted;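 also: ME-180 reporter cells stimulated with EGF at its EC50 level; % is scaled to controls: 0 for no effect and ±100 for the full control effect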
# In short: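 Modulation of EGF-driven AP-1 transcription was assessed with a beta-lactamase reporter in ME-180 cells. Compound and EC50 EGF were co-incubated 5 hours at 37 °C before 2.5-hour CCF4 loading at room temperature and dual-emission reading.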
# [3] = target: Cytochrome P450 1A2 (Homo sapiens) (UniProt P05177); assay: p450-cyp1a2 (AID 410; calls by dose curve;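 also: -100% = full effect of reference inhibitor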); details: recombinant CYP1A2, luciferin-ME demethylation, luminescence; series mostly up to 57 µM
# Sequence of Cytochrome P450 1A2 (Homo sapiens) (P05177 whole entry, looked up): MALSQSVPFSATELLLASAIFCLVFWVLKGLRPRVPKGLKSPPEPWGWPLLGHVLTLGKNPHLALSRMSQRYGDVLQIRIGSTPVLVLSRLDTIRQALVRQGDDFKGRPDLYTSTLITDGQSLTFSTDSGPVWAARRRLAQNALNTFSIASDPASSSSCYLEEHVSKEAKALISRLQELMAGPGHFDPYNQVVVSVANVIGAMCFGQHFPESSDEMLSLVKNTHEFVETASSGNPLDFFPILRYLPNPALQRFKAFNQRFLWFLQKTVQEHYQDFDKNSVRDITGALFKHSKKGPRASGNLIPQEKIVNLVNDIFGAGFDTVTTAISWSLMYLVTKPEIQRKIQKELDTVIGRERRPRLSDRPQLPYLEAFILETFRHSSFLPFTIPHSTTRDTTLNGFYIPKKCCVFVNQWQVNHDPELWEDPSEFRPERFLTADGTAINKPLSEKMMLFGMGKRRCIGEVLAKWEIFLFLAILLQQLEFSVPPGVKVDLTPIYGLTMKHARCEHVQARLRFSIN
# In short: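 Inhibition was calculated relative to 57 uM furafylline (full inhibition). The reaction used human CYP1A2 at 20nM with Luciferin-ME at its Km, 100uM, driven by an NADPH-regenerating system for 60 min at room temperature.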
# [4] = Stat Signaling Pathway (AID 446); details: ME-180 SIE beta-lactamase reporter, IL-6 stimulated, 5 h; at 7.69 µM (top of the series) unless noted;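 also: ME-180 cervical cancer cells given 40 pM IL-6 alongside compound; SIE-controlled beta-lactamase reporter measured as 460/530 nm FRET emission ratio; % is scaled to controls: 0 for no effect and ±100 for the full control effect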
# In short: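 ME-180 cells carrying a SIE-driven beta-lactamase reporter are stimulated with 40 pM IL-6 for 5 h at 37C in the presence of compound. The 460/530 nm FRET substrate ratio is read after 2.5 h at RT. Data are normalised to 300 pM IL-6 and to 125 nM JAK inhibitor controls.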
# [5] = target: Glucocorticoid receptor (Homo sapiens) (UniProt P04150); assay: GR-EFC Redistribution (AID 451; calls by dose curve; also: potency is read from the fitted curve at half-maximal effect); details: CHO-K1 GR-EFC translocation, beta-gal luminescence, 2 h
# Sequence of Glucocorticoid receptor (Homo sapiens) (P04150 whole entry, looked up, the tested form may be a part): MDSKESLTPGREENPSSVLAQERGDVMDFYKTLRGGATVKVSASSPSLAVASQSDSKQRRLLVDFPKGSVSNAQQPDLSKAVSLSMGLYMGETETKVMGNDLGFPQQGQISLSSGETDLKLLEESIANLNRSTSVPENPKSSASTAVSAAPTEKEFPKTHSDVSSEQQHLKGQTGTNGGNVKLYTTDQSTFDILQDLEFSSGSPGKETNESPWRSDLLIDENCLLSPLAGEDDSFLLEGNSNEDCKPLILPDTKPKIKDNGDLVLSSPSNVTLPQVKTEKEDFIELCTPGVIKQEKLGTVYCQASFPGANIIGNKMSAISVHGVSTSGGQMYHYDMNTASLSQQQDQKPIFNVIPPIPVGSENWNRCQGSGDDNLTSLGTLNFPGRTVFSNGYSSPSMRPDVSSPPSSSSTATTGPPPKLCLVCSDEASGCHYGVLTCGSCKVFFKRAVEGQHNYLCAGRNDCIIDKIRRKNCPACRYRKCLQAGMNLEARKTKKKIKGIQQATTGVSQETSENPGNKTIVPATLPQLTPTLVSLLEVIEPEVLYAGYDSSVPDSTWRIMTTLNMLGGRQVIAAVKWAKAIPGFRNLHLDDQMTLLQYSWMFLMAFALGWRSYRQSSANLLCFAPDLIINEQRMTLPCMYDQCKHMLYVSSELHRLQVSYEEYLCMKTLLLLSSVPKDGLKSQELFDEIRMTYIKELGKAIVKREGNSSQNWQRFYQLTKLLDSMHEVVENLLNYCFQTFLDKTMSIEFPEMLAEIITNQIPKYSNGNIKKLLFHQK
# In short: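 Translocation of GR-ED fusion to nuclear EA restores b-gal, read by luminescence after 1 h room-temperature detection. Engineered CHO-K1 biosensor cells, 1,000/well, exposed 2 h at 37 C to titrations up to 46 uM final.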
# [6] = target: Mitogen-activated protein kinase 10 (Mus musculus) (UniProt Q61831); assay: JNK3 AlphaScreen Assay (AID 530); details: JNK3 lysate, c-Jun phosphorylation; series mostly up to 57.1 µM;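 also: kinase came from lysate of stimulated human HepG2 cells; signal reports phosphorylation of biotinylated GST-cJun 1-79 at Ser73 with 10 µM ATP; % is scaled to controls: 0 for no effect and ±100 for the full control effect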
# In short: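 Room-temperature AlphaScreen kinase assay; pre-activated HepG2 lysate as JNK3 source, biotin-GST-cJun(1-79) substrate, 10 uM ATP, compound 15 min preincubation.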
# [7] = target: 3',5'-cyclic-AMP phosphodiesterase 4B (Homo sapiens) (UniProt Q07343); assay: qHTS Assay for Inhibitors of PDE-IV (AID 607; active = well fitted activation curve with a large enough effect in the main read-out, with a control signal flat, not every such curve was filed as active; also: % of control where 0% means no effect); details: HEK293 ACTOne CNG channel cells, membrane potential fluorescence; series mostly up to 22.9 µM
# Sequence of 3',5'-cyclic-AMP phosphodiesterase 4B (Homo sapiens) (Q07343 whole entry, looked up): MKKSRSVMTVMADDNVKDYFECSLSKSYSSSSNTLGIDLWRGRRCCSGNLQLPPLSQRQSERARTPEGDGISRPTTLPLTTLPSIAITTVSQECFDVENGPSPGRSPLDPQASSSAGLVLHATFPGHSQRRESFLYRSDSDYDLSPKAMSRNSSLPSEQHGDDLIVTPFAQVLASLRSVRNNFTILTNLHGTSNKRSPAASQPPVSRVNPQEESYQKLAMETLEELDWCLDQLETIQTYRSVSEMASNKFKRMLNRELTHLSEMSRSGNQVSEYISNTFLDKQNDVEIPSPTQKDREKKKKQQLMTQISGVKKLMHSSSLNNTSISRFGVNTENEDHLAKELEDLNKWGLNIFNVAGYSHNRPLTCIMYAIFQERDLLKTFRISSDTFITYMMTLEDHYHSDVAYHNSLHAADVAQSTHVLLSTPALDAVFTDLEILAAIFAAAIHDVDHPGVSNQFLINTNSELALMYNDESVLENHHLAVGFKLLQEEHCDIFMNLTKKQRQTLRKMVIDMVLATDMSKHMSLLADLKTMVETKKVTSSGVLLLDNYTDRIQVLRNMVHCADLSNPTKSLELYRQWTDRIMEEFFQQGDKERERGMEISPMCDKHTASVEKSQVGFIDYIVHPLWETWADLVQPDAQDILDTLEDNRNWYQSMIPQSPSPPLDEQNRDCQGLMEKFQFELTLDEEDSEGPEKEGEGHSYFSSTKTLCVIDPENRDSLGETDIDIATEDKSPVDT
# In short: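 HEK293 ACTOne cells with CNG channel (1000/well), endogenous PDE4; membrane potential dye, compounds up to 22.9 uM final. Fluorescence Ex 535/Em 590; RO 20-1724 (100 uM final) as reference.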
# [8] = target: Cytochrome P450 3A4 (Homo sapiens) (UniProt P08684); assay: qHTS Assay for Activators of Cytochrome P450 3A4 (AID 885; active = well fitted curve in the direction sought with a large enough effect; an effect the other way counts as inactive or inconclusive; also: nearly all actives have a fitted effect of over 65% in size; also: potency is read from the fitted curve at half-maximal effect); details: recombinant CYP3A4, Luciferin-PPXE luminescence, 60 min; series mostly up to 57.1 µM
# Sequence of Cytochrome P450 3A4 (Homo sapiens) (P08684 whole entry, looked up): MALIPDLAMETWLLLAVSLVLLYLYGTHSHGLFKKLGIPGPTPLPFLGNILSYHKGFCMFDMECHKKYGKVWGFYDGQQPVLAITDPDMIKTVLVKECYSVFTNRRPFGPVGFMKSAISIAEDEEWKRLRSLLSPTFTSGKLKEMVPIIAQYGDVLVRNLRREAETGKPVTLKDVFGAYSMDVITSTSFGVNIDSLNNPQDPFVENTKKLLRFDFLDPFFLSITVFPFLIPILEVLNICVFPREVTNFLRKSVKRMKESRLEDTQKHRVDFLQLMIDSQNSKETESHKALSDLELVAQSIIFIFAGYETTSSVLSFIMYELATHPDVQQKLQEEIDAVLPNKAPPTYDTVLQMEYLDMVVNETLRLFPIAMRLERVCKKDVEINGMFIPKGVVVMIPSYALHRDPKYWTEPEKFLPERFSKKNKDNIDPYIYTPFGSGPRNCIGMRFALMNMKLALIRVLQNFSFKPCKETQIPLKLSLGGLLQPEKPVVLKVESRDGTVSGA
# In short: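 Human CYP3A4 (20 nM) with Luciferin-PPXE at 25 uM (its KM) in 200 mM KPO4; 10 min compound preincubation, then NADPH regeneration and 60 min reaction at RT. Luciferin read by luminescence; normalized to 57 uM ketoconazole full inhibition.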
# [9] = target: Cytochrome P450 2D6 (Homo sapiens) (UniProt P10635); assay: qHTS Assay for Inhibitors and Substrates of Cytochrome P450 2D6 (AID 891; active = well fitted curve in the direction sought with a large enough effect; an effect the other way counts as inactive or inconclusive; also: potency is read from the fitted curve at half-maximal effect; nearly all actives have a fitted effect of over 60% in size); details: recombinant CYP2D6, luciferin-ME EGE luminescence; series mostly up to 57.1 µM
# Sequence of Cytochrome P450 2D6 (Homo sapiens) (P10635 whole entry, looked up): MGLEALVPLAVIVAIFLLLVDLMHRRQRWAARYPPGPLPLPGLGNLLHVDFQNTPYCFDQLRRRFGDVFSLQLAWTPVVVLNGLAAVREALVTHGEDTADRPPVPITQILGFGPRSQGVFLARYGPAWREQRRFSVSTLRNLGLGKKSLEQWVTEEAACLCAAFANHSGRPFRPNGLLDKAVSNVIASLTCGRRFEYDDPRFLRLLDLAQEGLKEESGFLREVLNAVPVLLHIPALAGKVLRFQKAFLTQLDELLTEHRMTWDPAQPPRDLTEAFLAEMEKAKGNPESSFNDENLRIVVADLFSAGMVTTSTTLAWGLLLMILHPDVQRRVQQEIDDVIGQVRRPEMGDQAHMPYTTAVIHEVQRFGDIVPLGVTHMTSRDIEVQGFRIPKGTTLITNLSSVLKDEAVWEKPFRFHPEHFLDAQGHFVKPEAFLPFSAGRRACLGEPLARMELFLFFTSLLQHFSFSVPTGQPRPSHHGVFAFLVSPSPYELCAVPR
# In short: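 Human CYP2D6 (5 nM) with 30 uM Luciferin-ME EGE (at Km) in 100 mM KPO4, compound preincubated 10 min, then NADPH regeneration system for 60 min at room temperature. Luciferin read by luminescence; normalized to 1.43 uM quinidine.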
# [10] = qHTS Assay for Lipid Storage Modulators (AID 1519; calls by dose curve); details: Drosophila S3 cells, BODIPY lipid droplet/cell ratio, laser cytometry, cells loaded with oleic acid; for activity change, negative = inhibition: at 57.5 µM (top of the series)
# In short: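 Cells seeded at 5,000 per well were treated with compounds over a concentration series and loaded with oleic acid (400 uM, as added). Lipid droplet fluorescence (488 nm excitation, 500-530 nm channel) was read by laser-scanning cytometry and normalized to 20 uM Triacsin C.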
# [11] = Primary qHTS for small molecule stabilizers of the endoplasmic reticulum resident proteome: Secreted ER Calcium Modulated Protein (SERCaMP) assay (AID 1508630; active = well fitted curve in the direction sought with a large enough effect; an effect the other way counts as inactive or inconclusive; also: % is scaled to controls: 0 for no effect and ±100 for the full control effect); details: SH-SY5Y GLuc-SERCaMP (Gaussia luciferase released on ER calcium loss) secretion, thapsigargin, luminescence; series mostly up to 38.4 µM
# In short: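 GLuc-SERCaMP-expressing SH-SY5Y cells, pretreated 16 h with compound, are challenged with thapsigargin to empty ER calcium stores; after 4 h, coelenterazine is added directly to the medium and luminescence is imaged.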
# [12] = target: Cytochrome P450 3A4 (Homo sapiens) (UniProt P08684); assay: qHTS Assay for Inhibitors and Substrates of Cytochrome P450 3A4 (AID 884; active = well fitted curve in the direction sought with a large enough effect; an effect the other way counts as inactive or inconclusive; also: nearly all actives have a fitted effect of over 50% in size; also: potency is read from the fitted curve at half-maximal effect); details: recombinant CYP3A4, Luciferin-PPXE luminescence; series mostly up to 57.1 µM
# In short: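 20 nM human CYP3A4 with 25 uM Luciferin-PPXE (at KM) in 200 mM KPO4, preincubated 10 min with compound; NADPH regeneration started a 60 min RT reaction. Luciferin detected by luminescence, normalized to 57 uM ketoconazole as full inhibition.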
# [13] = qHTS Assay for Identification of Small Molecule Agonists for Hypoxia Response Element Signaling Pathway (AID 914; active = well fitted activation curve with a large enough effect in the signal ratio, with a control signal flat, not every such curve was filed as active; the % refers to the signal ratio; also: % of control where 0% means no effect); details: ME-180 (cervical carcinoma) HRE-bla reporter, beta-lactamase ratio, CoCl2, 17 h; activation: stronger effect = higher value
# In short: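 Positive modulation of EC50 CoCl2-induced hypoxia response element signaling is measured in ME-180 cells with a beta-lactamase reporter. Compounds are titrated, incubation runs 17 hours, and %Activity derives from the blue/green ratio.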
# [14] = measured here: cell count channel max response
# [15] = measured here: lipid channel max response
Structure (SMILES),Potency [1],"activity change, negative = inhibition [2]",Potency [3],"activity, negative = inhibition [4]",Potency [5],Potency [6],Potency [7],Potency [8],Potency [9],"activity change, negative = inhibition [10]","max response [10, 14] [%]","max response [10, 15] [%]",outcome [11],Potency [12],activation [13]
N#Cc1ccc(CN2CCC3(CC2)CCN(C(=O)c2ccncc2)CC3)cc1,> 11.4 µM (inactive),1.51% (inactive),inactive,-3.87% (inactive),> 46 µM (inactive),inactive,inactive,inactive,6.31 µM (active),1.92% (inactive),15.7,18.7,inactive,,
COc1ccccc1CN1CC2(CCN(C(=O)c3ccncc3)CC2)C1,> 11.4 µM (inactive),-0.483% (inactive),inactive,-1.82% (inactive),> 46 µM (inactive),inactive,inactive,inactive,0.794 µM (active),-2.12% (inactive),-19.5,-17.3,inactive,,
COc1ccc(C(=O)N2CCC3(CCCN(CC(C)C)C3)CC2)cc1,> 11.4 µM (inactive),-7.24% (inactive),inactive,-5.73% (inactive),> 46 µM (inactive),inactive,inactive,inactive,,2.63% (inactive),21.1,26.9,inactive,,
Cc1noc(C)c1C(=O)N1CCC2(CCCN(c3ccncc3)C2)CC1,> 11.4 µM (inactive),6.75% (inactive),inactive,8.27% (inactive),> 46 µM (inactive),inactive,inactive,inactive,,5.44% (inactive),15.3,23.4,inactive,,
O=C(c1cc(C(F)(F)F)cc(C(F)(F)F)c1)N1CCC[C@@]2(CCN(c3ncccn3)C2)C1,> 11.4 µM (inactive),8.42% (inactive),inactive,-17.1% (inactive),> 46 µM (inactive),inactive,inactive,inactive,,4.69% (inactive),8.96,17.5,inactive,,
O=C(c1csnn1)N1CCC2(CC1)CCN(c1ccncc1)CC2,> 11.4 µM (inactive),0.494% (inactive),inactive,0.543% (inactive),> 46 µM (inactive),inactive,inactive,inactive,,1.35% (inactive),6.68,10,inactive,,
CC(C)CN1CCCC2(CCN(S(=O)(=O)c3ccccc3)CC2)C1,> 11.4 µM (inactive),1.33% (inactive),inactive,0.203% (inactive),> 46 µM (inactive),inactive,inactive,inactive,,2.73% (inactive),12.5,15.5,inactive,,
Cc1noc(C)c1C(=O)N1CCC2(CCCN(Cc3ccccc3)C2)CC1,> 11.4 µM (inactive),3.01% (inactive),inactive,4.66% (inactive),> 46 µM (inactive),inactive,inactive,inactive,,4.04% (inactive),15.8,21.7,inactive,,
O=C(c1ccco1)N1CCC2(CC1)CCN(C(c1ccccc1)c1ccccc1)CC2,> 11.4 µM (inactive),0.867% (inactive),inactive,-7.63% (inactive),> 46 µM (inactive),inactive,inactive,12.6 µM (active),5.01 µM (active),3.39% (inactive),7.88,15,inactive,inactive,
N#Cc1cccc(NC(=O)N2CCC3(CC2)CCN(C(=O)c2cccc(F)c2)CC3)c1,> 11.4 µM (inactive),-11.8% (inactive),inactive,-7.8% (inactive),> 46 µM (inactive),inactive,inactive,7.94 µM (active),,5.01% (inactive),6.66,13.2,inactive,inactive,
CC(C)CN1CCC2(CC1)CCN(C(=O)c1ccncc1)CC2,> 11.4 µM (inactive),-3.14% (inactive),inactive,-5.7% (inactive),> 46 µM (inactive),inactive,inactive,inactive,3.98 µM (active),0.393% (inactive),14.2,14.7,inactive,,
O=C(c1cccc(F)c1)N1CCC[C@@]2(CCN(c3ccccc3)C2)C1,> 11.4 µM (inactive),-6.87% (inactive),inactive,-5.23% (inactive),> 46 µM (inactive),inactive,inactive,inactive,,4.17% (inactive),8.88,15.7,inactive,6.31 µM (active),
CN1CC[C@@]2(CCCN(C(=O)c3cc(C(F)(F)F)cc(C(F)(F)F)c3)C2)C1,> 11.4 µM (inactive),-0.328% (inactive),inactive,13.1% (inactive),> 46 µM (inactive),inactive,inactive,inactive,,1.24% (inactive),-1.13,2.81,inactive,,
O=C(c1ccco1)N1CCC2(CCN(Cc3nccs3)CC2)CC1,> 11.4 µM (inactive),5.22% (inactive),inactive,4.68% (inactive),> 46 µM (inactive),inactive,inactive,,,1% (inactive),8.57,12.6,inactive,inactive,-9.81% (inactive)
